Results on 17 molecules are retold here after PubChem BioAssay (NCI).

The panel holds about 79,000 compounds, 15% with a hit somewhere; the sample as a whole holds those more often. Active and inactive are the calls of the source. Cut-off read from the data, not from the text of the source: active = growth inhibition above about 70%; inactive = the rest.

This experiment can be described thus: NCI Yeast Anticancer Drug Screen. Data for the sgs1 mgt1 strain (AID 161).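 Note: 0% = growth of cultures given vehicle only.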 As to conditions: S. cerevisiae sgs1 mgt1 strain, at 50.0 µM, hits give high values. The gist of the method: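 Inhibition of yeast growth, normalised to vehicle-treated controls, is reported for a strain bearing genetic alterations in DNA damage repair.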
Consider `O=C(Nc1cccc(Cl)c1)Nc1ccc(Sc2ccc(Cl)cc2)o1`, for which the growth inhibition is 70.6% (active).
The result for `c1ccc(C(C2=Nc3cccc4cccc(c34)N2)c2ccccc2)cc1` reads -50.7% (inactive); that for `O=C1C2=C(c3ccccc31)C(c1ccccc1Cl)N1C(=O)CCSC1=N2` (configuration not stated), 13.9% (inactive).
With `Cc1ccc(NC2=N/C(=C/c3ccco3)C(Cl)=N2)cc1`, the growth inhibition was 14.5% (inactive).
In the case of `c1ccc(C2Nc3ccccc3NC2c2ccccc2)cc1` (configuration not stated), the growth inhibition was 24.4% (inactive).
Turning to `O=C1CC2(CCc3ccccc32)C(=O)N1CN1CCN(c2ccccn2)CC1` (configuration not stated), the growth inhibition was -10% (inactive).
In the case of `CC1(C)COC(c2ccccc2Cl)OC1`, the growth inhibition was -0.45% (inactive).
As for `COc1ccc(C2=NOC3COC4C=CC=CC4OCC23)cc1` (configuration not stated), the growth inhibition is -13.6% (inactive).
The result for `Cc1ccc(NC(=O)CC2SC(=Nc3cccc(Cl)c3C)NC2=O)cc1` (configuration not stated) reads 41.5% (inactive).
Take `CC1(C)CC2=C(Sc3ccccc3N2)C(=O)C1C(=O)C(=O)Nc1cccc([N+](=O)[O-])c1` (configuration not stated): the growth inhibition is -11.7% (inactive).
The same measure for `Cc1csc(=NCc2cccnc2)n1C`: 23.6% (inactive); for `O=C1Nc2ccccc2C1O` (configuration not stated): -37.5% (inactive).
Take `Cc1c(-c2ccc3c(c2)COC3)sc(N)c1C#N`: the growth inhibition was 27.2% (inactive).
Regarding `CCc1cc2c(c3c1CCCC3)CC1(Cc3ccc(C(=O)OC)cc3C1)C2` (configuration not stated), the growth inhibition is -16.4% (inactive).
The result for `O=C1NCC/C1=C\c1ccccc1` reads -4.6% (inactive); that for `CCCNC(=S)/N=C\c1c(O)c2ccccc2oc1=O`, -35% (inactive).
The result for `O=c1[nH]c2c([N+](=O)[O-])cc(Cl)cc2nc1/C=C(\O)c1cccnc1` reads 33.8% (inactive).
